These results are taken from PubChem BioAssay (NCI).

Molecules are shown by their SMILES. About 79,000 compounds went through this panel and 15% of them were active in at least one assay; those are over-represented in the sample as a whole. Values without a mark were called inactive. Rule as the data show it: active = growth inhibition above about 70%; inactive = the rest.

The first assay can be described thus: NCI Yeast Anticancer Drug Screen. Data for the rad50 strain (AID 155).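 Also: 0% = growth of vehicle-only cultures of the same strain.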 The following applies: S. cerevisiae rad50 strain growth inhibition; at 50.0 µM; stronger effect = higher value. The gist of the method: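 DNA repair mutant yeast, compound exposure, growth read-out; inhibition is taken relative to vehicle.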
Consider `C/C(=N/N=C(N)N)c1cnn(C(=N)N)c1C`, for which the growth inhibition was 15.3%.

`CC1CCc2c(O)ccc(O)c21` (stereo unspecified): the growth inhibition is 5.7%.

`CC12CCC(=O)C=C1CCC1C2CCC2(C)C1CCC2(O)C(=O)Cn1c(=O)[nH]cc(F)c1=O` (stereo unspecified): the growth inhibition was -0.8%.

For `CCOC(=O)C(C)(C)/C=C\C(Cl)=C(Cl)Cl`, the growth inhibition was 4.1%.

Take `O=C1c2ccccc2C(=O)N1Cl`: the growth inhibition was 8.7%.

Turning to `COC(=O)C(CO)NC(=O)C(CC(C)C)NC(=O)C(CC(C)C)NC(=O)OCc1ccccc1` (stereo unspecified), the growth inhibition was 34.6%.

As for `NC(=O)NC(N)=O`, the growth inhibition is 13.3%.

For the molecule `O=C(C[N+]1(c2ccccc2)CCOCC1)c1ccccc1`, the growth inhibition is 28.4%.

As for `CC1OC(CC(=O)O)CC2=C1C(=O)c1c(O)cccc1C2=O` (stereo unspecified), the growth inhibition was -6.3%.

As to `CCNc1ncc2nc(CC(=O)OC)c(=O)n(CC)c2n1`, the growth inhibition is -10.3%.

Regarding `N#C/C(=C1/Sc2c(nc[nH]c2=O)N1c1ccccc1)c1nc2ccccc2[nH]1`, the growth inhibition is -34.6%.

As for `O=C(CSc1cc(Cl)c(Cl)cc1Cl)Nc1cccc(Cl)c1`, the growth inhibition is -7.9%.

Consider `O=C(/C=C/c1ccc(Cl)cc1)c1cccs1`, for which the growth inhibition was -2.85%.

For the molecule `COC(=O)C1=C(C)N(NC(N)=O)C(C)(O)C12CCOC2=O` (stereo unspecified), the growth inhibition was -3.8%.

On to `CN(C)CCCNC(=O)N/N=C/c1ccc(O)cc1`, for which the growth inhibition is -10.2%.

`O=C1C(=C(c2ccccc2)N2CCCCC2)C(=O)c2ccccc21`: the growth inhibition is 14.9%.

In the case of `Cc1nnc2cc(C(=O)O)c3ccccc3n2c1=O`, the growth inhibition is -28.6%.

On to `COc1cc(OC)c(OC)cc1/C=N/N=C(\N)NO`, for which the growth inhibition is -12.3%.

With `CC(=O)c1c(C)[nH]c(-c2ccccc2)c1NS(=O)(=O)c1ccc(N)cc1`, the growth inhibition is -0.2%.

Take `O=C(CCN1CCCCC1)Nc1ccc2sc3ccccc3c(=O)c2n1`: the growth inhibition is 51.9%.

Turning to `CCCC(SCCO)C(CC)CSCCO` (stereo unspecified), the growth inhibition is -16.8%.

A short description of the next assay: NCI Yeast Anticancer Drug Screen. Data for the mec2-1 strain (AID 157). As to conditions: S. cerevisiae mec2-1 strain, at 50.0 µM, stronger effect = higher value. The gist of the method: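 Each compound was tested on mec2-1 yeast, a strain altered in DNA damage repair or cell cycle control. Growth inhibition is reported relative to vehicle.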
Regarding `C(=C\c1ccc(OCc2ccccc2)cc1)/c1ccc(OCc2ccccc2)cc1`, the growth inhibition is -13.7%.

Turning to `C=CCNC(=O)N(CCC)CCCCC(NC(C)=O)C(=O)NCc1ccccc1` (stereo unspecified), the growth inhibition was 7.5%.

Turning to `CC1(C)OC(=O)C(=Cc2cccc3ccc4ccccc4c23)C(=O)O1`, the growth inhibition is 18.3%.

Regarding `CC1(C)C2CCC3CC(CCC#N)CCC3C21C#N` (stereo unspecified), the growth inhibition was -11.2%.

On to `Cc1ccc(S(=O)(=O)OCC(c2ccccc2)C(F)(F)F)cc1` (stereo unspecified), for which the growth inhibition was -14.2%.

Consider `CC(NC(=O)C(C)(C)C)c1ccc2c(c1)OCCO2` (stereo unspecified), for which the growth inhibition is -11.3%.

With `CCCCC1CCC2CCCCC2C1` (stereo unspecified), the growth inhibition is -2.5%.

`CCOC(=O)NC(=O)CC#N`: the growth inhibition is -29.8%.

Regarding `Fc1ccc(N2C(c3ccccc3)=N[C@@H](N3CCOCC3)[C@@H]2N2CCOCC2)cc1`, the growth inhibition was 11.2%.

As to `C(=C/c1ccccc1)/CN1CCCCC1`, the growth inhibition is 19.4%.

As to `O=C(O)C1C(CCl)=C1CCl`, the growth inhibition was 20.7%.

For the molecule `CC(OC(C(O)C=O)C(O)C(O)CO)C(=O)N[C@@H](C)C(=O)O` (stereo partly specified), the growth inhibition is -8.55%.

On to `CC1(C)C2C/C(=N/O)C(=O)C1C2` (stereo unspecified), for which the growth inhibition is 4.05%.

Regarding `C/C(O)=C(\C=N\C(=S)N=Nc1c(O)[nH]c2ccccc12)C(=O)Nc1ccccc1C`, the growth inhibition was 36.6%.

Consider `CC(CN(C)C)/C(=N\Nc1ccccc1)c1ccccc1` (stereo unspecified), for which the growth inhibition was 10%.

`COc1ccc(/C=N/CCl)cc1`: the growth inhibition is 2%.

For the molecule `CCC(=O)N(C)c1ccccc1`, the growth inhibition is 6.3%.

For `CNC(=O)n1cnc2ccccc21`, the growth inhibition is 30.4%.

Regarding `CCCCCCCCCCCCCCCCc1c(C(=O)OC)nc(NN)[nH]c1=O`, the growth inhibition was 5.2%.

With `C/C(=N/N=C(N)N)c1cnn(C(=N)N)c1C`, the growth inhibition was 13.3%.

As for `CC1CCc2c(O)ccc(O)c21` (stereo unspecified), the growth inhibition was 5.4%.

On to `CC12CCC(=O)C=C1CCC1C2CCC2(C)C1CCC2(O)C(=O)Cn1c(=O)[nH]cc(F)c1=O` (stereo unspecified), for which the growth inhibition was -1.2%.

For `CCOC(=O)C(C)(C)/C=C\C(Cl)=C(Cl)Cl`, the growth inhibition was 4.2%.

For the molecule `O=C1c2ccccc2C(=O)N1Cl`, the growth inhibition was -4.75%.

As for `COC(=O)C(CO)NC(=O)C(CC(C)C)NC(=O)C(CC(C)C)NC(=O)OCc1ccccc1` (stereo unspecified), the growth inhibition is 4.5%.

In the case of `NC(=O)NC(N)=O`, the growth inhibition is -10.4%.

For the molecule `O=C(C[N+]1(c2ccccc2)CCOCC1)c1ccccc1`, the growth inhibition is 5.6%.

On to `CC1OC(CC(=O)O)CC2=C1C(=O)c1c(O)cccc1C2=O` (stereo unspecified), for which the growth inhibition was -8.3%.

Turning to `CCNc1ncc2nc(CC(=O)OC)c(=O)n(CC)c2n1`, the growth inhibition was 1.6%.

On to `N#C/C(=C1/Sc2c(nc[nH]c2=O)N1c1ccccc1)c1nc2ccccc2[nH]1`, for which the growth inhibition was -14.4%.

On to `O=C(CSc1cc(Cl)c(Cl)cc1Cl)Nc1cccc(Cl)c1`, for which the growth inhibition was -6.9%.

As for `O=C(/C=C/c1ccc(Cl)cc1)c1cccs1`, the growth inhibition was -14.3%.

Regarding `COC(=O)C1=C(C)N(NC(N)=O)C(C)(O)C12CCOC2=O` (stereo unspecified), the growth inhibition was -2.2%.

With `CN(C)CCCNC(=O)N/N=C/c1ccc(O)cc1`, the growth inhibition is -25.1%.

Turning to `O=C1C(=C(c2ccccc2)N2CCCCC2)C(=O)c2ccccc21`, the growth inhibition was -3.6%.

Take `Cc1nnc2cc(C(=O)O)c3ccccc3n2c1=O`: the growth inhibition is -30.6%.

With `COc1cc(OC)c(OC)cc1/C=N/N=C(\N)NO`, the growth inhibition is 0.5%.

For `CC(=O)c1c(C)[nH]c(-c2ccccc2)c1NS(=O)(=O)c1ccc(N)cc1`, the growth inhibition was -3.45%.

As to `O=C(CCN1CCCCC1)Nc1ccc2sc3ccccc3c(=O)c2n1`, the growth inhibition is -19.7%.

Turning to `CCCC(SCCO)C(CC)CSCCO` (stereo unspecified), the growth inhibition was -9.55%.
